CYP2C19 act: activators of human cytochrome P450 2C19; P33261; recombinant CYP2C19, luciferin-H EGE luminescence; active compounds read high; 0 = fully inhibited enzyme, 1 = untreated enzyme; activation factor at 5 µM; 96,000 tested, under 10 active; AID 1025;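 active = activation factor of at least 2 at 5 µM in the primary screen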
Target sequence (P33261 whole entry, looked up): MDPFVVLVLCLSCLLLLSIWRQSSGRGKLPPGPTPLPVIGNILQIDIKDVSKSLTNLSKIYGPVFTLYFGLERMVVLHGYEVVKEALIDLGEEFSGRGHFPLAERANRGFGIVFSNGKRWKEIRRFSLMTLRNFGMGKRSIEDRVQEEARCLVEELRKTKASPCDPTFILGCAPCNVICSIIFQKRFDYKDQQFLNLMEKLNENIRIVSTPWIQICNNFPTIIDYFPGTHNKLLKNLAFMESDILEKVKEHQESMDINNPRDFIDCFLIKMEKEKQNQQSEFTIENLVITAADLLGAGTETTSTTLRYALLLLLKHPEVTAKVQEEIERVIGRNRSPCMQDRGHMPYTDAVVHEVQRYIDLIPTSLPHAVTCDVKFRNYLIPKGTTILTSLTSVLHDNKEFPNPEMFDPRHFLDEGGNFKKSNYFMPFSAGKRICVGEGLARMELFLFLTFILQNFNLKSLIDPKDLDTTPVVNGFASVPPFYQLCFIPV
CYP2C19 inhib: inhibitors of human CYP2C19. P33261. CYP2C19 Supersomes, luciferin-H EGE luminescence, 30 min. inhibition, % at 5 µM. actives 21% (n = 96,000);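 active = CYP2C19 inhibition above a set limit at 5 µM in the primary screen, cut at about 50% in these data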
CYP2C9 act: CYP2C9 (human) activation; activation factor at 5 µM; recombinant CYP2C9, luciferin-H conversion, luminescence; active compounds read high; factor 1 = untreated enzyme, 0 = blocked; P11712; actives 1.4% (n = 96,000);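 active = activation factor of 2 or more for CYP2C9 at a 5 µM dose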
PLAP activator: activates human placental alkaline phosphatase. purified PLAP enzyme, luminescent substrate read-out; active compounds read high. activation fold at 20 µM. actives 1.2% (n = 96,000). AID 696; in the data active = activation fold above about 2
CYP2C9 inhib: inhibitors of human CYP2C9; P11712; CYP2C9 Supersomes, luciferin-H conversion, luminescence; AID 777; actives 20% (n = 96,000); inhibition, % at 5 µM;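 active = blocking of liver enzyme CYP2C9 beyond about 50% at 5 µM, limit read from the data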
Large screens that a line does not name were inactive. Sampled rows, rich in hits. Any-hit rate of the full collection: about 31%.

O=C(CNC(=O)c1ccc(Cl)cc1Cl)NCCCn1ccnc1	CYP2C19 inhib 69, CYP2C9 inhib 51
COC(=O)C1CCN(C(=O)Cc2ccc(Br)cc2)CC1	CYP2C19 inhib 90
CCOC(=O)c1[nH]c(C)c(C(=O)Nc2cc(OC)ccc2OC)c1C	CYP2C9 act 2
Cn1c(C(=O)N2CCCC(C(=O)NCCCSC3CCCCC3)C2)cc2sccc21 (stereo not drawn)	CYP2C9 inhib 82
Cn1cc(SCC(=O)NCC2CCCO2)c2ccccc21 (stereo not drawn)	CYP2C9 act 2.2
Cc1ccc(C)c(N2CCN(C(=O)CCn3c(=S)[nH]c4cc5c(cc4c3=O)OCO5)CC2)c1	CYP2C9 inhib 79
CCCOc1cccc(C(=O)N(Cc2cccs2)C2CCS(=O)(=O)C2)c1 (stereo not drawn)	none
O=C(NCCCNC(=O)C(F)(F)C(F)F)C(F)(F)C(F)F	none
Cc1cc2n(n1)C(c1ccc(N(C)C)cc1)Nc1ccccc1-2 (stereo not drawn)	none
CC(=O)N1CCN(S(=O)(=O)c2ccc(C)cc2)C1c1ccc(N(C)C)cc1 (stereo not drawn)	none
N#CC1=C(N)c2ccccc2CC12CCCCC2	CYP2C9 inhib 78
COc1ccc(Cc2nnc(NC(=O)c3c(-c4ccccc4)noc3C)s2)cc1OC	CYP2C9 inhib 53.7
O=C(c1ccc(CS(=O)(=O)c2c(Cl)cccc2Cl)o1)N1CCN(c2ccccn2)CC1	CYP2C19 inhib 92.8
CC1CC1C(=O)OCc1cc(=O)n2cc(Br)ccc2n1 (stereo not drawn)	CYP2C19 inhib 63
COC(=O)C(C)N1C(=O)S/C(=C/c2cc(C)n(C(C)C)c2C)C1=O (stereo not drawn)	none
COC(=O)c1ccc(NC(=O)Cc2ccccc2)cc1	CYP2C19 inhib 83, CYP2C9 inhib 70
CCOc1ccc(-c2nnc(SCc3nc4ccccc4[nH]3)n2N)cc1	PLAP activator 2.4
COc1ccc(C(=O)Cn2c(C(=O)/C=C/c3ccccc3)nc3ccccc32)cc1	none
CCOC(=O)c1cnc(SC)nc1Oc1cccc(NS(=O)(=O)c2ccc(C)cc2)c1	CYP2C9 inhib 80.9
Cc1cc(C)nc(SCC2COc3ccccc3O2)n1 (stereo not drawn)	none
CCOC(=O)c1ccccc1NS(=O)(=O)c1ccccc1	CYP2C19 inhib 98.3
Cc1ccnc(SCCn2c(N3CCCCC3)nc3c2c(=O)n(C)c(=O)n3C)n1	none
Cc1ccc(Nc2nc(C(=O)N3CCC(C(=O)NCCN4CCOCC4)CC3)cs2)cc1	none
CCN1C(=O)C(O)(CC(=O)c2ccc3c(c2)OCCO3)c2ccccc21 (stereo not drawn)	CYP2C19 inhib 67
CCOc1cccc2sc(NC(=O)c3ccc(Br)s3)nc12	none
O=C(Nc1ccc2c(c1)OCO2)N1CCN(c2ncccn2)CC1	none
COc1cccc(NC(=O)CNC(=O)c2ccc(F)cc2)c1	CYP2C19 inhib 53.3
CCN1CCN(CC(=O)NC2CCCC2)C(=O)C1=O	none
CSc1cc(-c2ccc(Cl)cc2)c(C(=O)N2CCCC2)s1	none
O=C(NCc1ccccc1)c1ccc2c(c1)C(=O)N(CC1CCCO1)C2=O (stereo not drawn)	none
Cc1ccccc1N1CCN(CCCN2C(=O)CC(=C(c3ccccc3)c3ccccc3)C2=O)CC1	CYP2C19 inhib 73, CYP2C9 inhib 50
Cc1ccc(S(=O)(=O)N2CCCC2C(=O)N2CCCCCC2)cc1 (stereo not drawn)	CYP2C9 act 2.7
COCc1cc(Sc2cccc(Cl)c2Cl)nc(-c2ccccc2)n1	none
Cc1ccc(Cn2nnc3c(=O)n(Cc4cccc(C)c4)cnc32)cc1	CYP2C9 act 2.1
ONC(=Nc1ccccc1)C(=Nc1ccccc1)NO	none
Cn1c(=O)c2c(nc(Br)n2Cc2ccccc2Cl)n(C)c1=O	CYP2C19 inhib 76.6
CCCc1cc(=O)[nH]c(-n2[nH]c3c(c2=O)CCCC3)n1	PLAP activator 2.3
CS(=O)(=O)N(CC(=O)N1CCOCC1)Cc1ccccc1	none
CCOC(=O)C1=C(C)NC(=O)C(C#N)C1c1ccncc1 (stereo not drawn)	CYP2C9 inhib 50
CC(=O)Nc1ccc(C(=O)n2cnc3cc(C)c(C)cc32)cc1	none
Cc1ccc(C(=O)Cn2cnc3ccccc3c2=O)cc1C	none
C/C(=N\NC(=O)CSCc1cccc(Br)c1)c1ccc([N+](=O)[O-])cc1	none
CCn1c2ccccc2c2cc(NC(=O)c3cccc(OC)c3)ccc21	none
COc1ccccc1NC(=S)NC(=O)C(C)(C)C	none
CCNC(=O)C1CC(=O)N(c2ccc(Br)cc2)C1 (stereo not drawn)	CYP2C19 inhib 70.3
O=C(CSCC(=O)OCC(=O)c1ccc(Br)cc1)Nc1cccc2ccccc12	none
O=C(N1CCOCC1)C1(c2ccccc2)CCCCC1	CYP2C19 inhib 68.9
O=S1(=O)CCC(N2CCOCC2)C1 (stereo not drawn)	none
O=C(Cn1c(=O)n(CCCC(=O)NC2CCCC2)c(=O)c2ccccc21)NCCC1=CCCCC1	CYP2C9 inhib 68
Cc1cccc(C(=O)NC2CCN(C(=O)N3CCOCC3)CC2)c1	none
CCC(c1nnnn1C(C)(C)CC)N(CCN1CCOCC1)Cc1cc2cc(C)ccc2[nH]c1=O (stereo not drawn)	CYP2C19 inhib 81.9
CCCc1ccc(/C=C2\C(=O)c3ccccc3C(O)=C2C(=O)OCC)cc1	CYP2C19 inhib 78, CYP2C9 inhib 92
CCOC(=O)Cn1c(=O)oc2cc(S(=O)(=O)N3CCc4ccccc43)ccc21	CYP2C19 inhib 66.8, CYP2C9 inhib 74.1
CC(c1cccnc1)N(CCN(C)C)C(=O)Nc1ccc(Cl)cc1 (stereo not drawn)	none
CCN(Cc1ccncc1)C(=O)c1cccs1	none
COc1ccc(S(=O)(=O)NCc2ccccn2)cc1Cl	CYP2C19 inhib 92, CYP2C9 act 3.2
COCCCn1c(SCC(=O)Nc2cccc(C(=O)OC)c2)nnc1-c1ccncc1	CYP2C19 inhib 81.3, CYP2C9 inhib 79.4
Cc1ccc(S(=O)(=O)N2CCCC2C(=O)Nn2cnnc2)cc1 (stereo not drawn)	none
COc1ccc(/C=C2\SC(=S)N(NC(=O)c3csc4c3CCCC4)C2=O)cc1	none
CCCCN(CC)CCCNC(=O)Cn1nc(Cc2cccnc2)c2ccccc2c1=O	none
O=c1cc(-c2ccccc2)nc2nc(CCc3ccccc3)[nH]n12	CYP2C9 inhib 72
CCOc1ccc(N2CC(C(=O)Nc3ccc(F)cc3F)CC2=O)cc1 (stereo not drawn)	none
O=C1C2(CCC13COC(c1ccc(O)cc1)OC3)COC(c1ccc(O)cc1)OC2 (stereo not drawn)	none

Source: PubChem BioAssay
